M1 ag = M1 muscarinic receptor agonists, primary screen, CHO-M1 cells, Fluo-4 calcium, agonist mode; Muscarinic acetylcholine receptor M1; Fluo-4 calcium fluorescence; hits give high values; B-score at 10 µM; 64,000 compounds, 3% hits;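 active means fluorescence rise, raw or as B-score row- and column-corrected plate score, outside the 99.7% band of its plate's samples, either direction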
WNV protease inh = inhibitors of WNV NS2B-NS3 protease, primary screen, biochemical, fluorogenic substrate; Genome polyprotein (West Nile virus), P06935; fluorogenic substrate Ex360/Em465; hits give low values; z-score (no concentration beside the values); 65,000 compounds, 0.18% hits; AID 577, 2007; in the data active means z-score below about -3
D1 allo mod = D1 CRE-luciferase signal change, two-sided – cell-based, HEK293 D1, dopamine EC30, D1 allosteric modulator project, primary screen; D(1A) dopamine receptor (Homo sapiens), P21728; dopamine EC30 potentiation; actives deviate in either direction; B-score at 10 µM; 58,000 compounds, 5.9% hits; AID 641, 2007;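 active means luminescence count or its row- and column-corrected plate score outside the 99.7% band of the plate's sample wells, on either side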
Target sequence (P21728 whole entry, looked up): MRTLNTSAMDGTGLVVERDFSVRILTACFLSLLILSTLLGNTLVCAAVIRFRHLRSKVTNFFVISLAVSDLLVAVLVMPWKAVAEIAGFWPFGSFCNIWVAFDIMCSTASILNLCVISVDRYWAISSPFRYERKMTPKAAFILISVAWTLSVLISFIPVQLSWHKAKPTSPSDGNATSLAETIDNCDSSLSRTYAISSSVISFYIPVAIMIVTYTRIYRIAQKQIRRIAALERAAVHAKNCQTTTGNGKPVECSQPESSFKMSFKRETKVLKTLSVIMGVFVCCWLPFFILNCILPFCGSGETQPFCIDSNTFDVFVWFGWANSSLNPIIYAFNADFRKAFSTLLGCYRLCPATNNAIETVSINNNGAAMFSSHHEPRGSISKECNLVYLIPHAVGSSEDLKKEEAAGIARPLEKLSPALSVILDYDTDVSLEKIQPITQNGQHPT
M1 antag = antagonists of rat M1 muscarinic receptor; Muscarinic acetylcholine receptor M1 (Rattus norvegicus), P08482; CHO-M1 cells, Fluo-4 calcium, ACh EC80 antagonist mode; hits give low values; B-score at 10 µM; 64,000 compounds, 3.4% hits; AID 628, 2007;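 active means calcium fluorescence response, raw or row-and-column corrected B-score, differing from the plate sample mean either way at a set confidence level, mostly lower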
Htt clearance = clearance of mutant huntingtin inclusions, primary screen, imaging, HeLa Exon1htt(103Q)mCFP, confocal imaging; aggregate imaging; zero = plate's median compound well; inhibition, % at 1.5 µM; 47,000 compounds, 0.42% hits;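 active means inhibition of aggregate fluorescence above about 70%, also judged a hit by eye on the cell image, limit read from the data, passing the limit was not always enough; inconclusive means no rule stated for this call; inactive means not judged a hit on image review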;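 further: cells exposed to compound for three days before fixation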
M1 antag conf = rat M1 muscarinic receptor antagonists, confirmation, CHO cells, Fluo-4 calcium, duplicate; shares compounds with M1 antag; ACh EC80 antagonism; hits give low values; calcium response (max-min fluorescence) at 10 µM; 1,700 compounds, 43% hits;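 active means calcium response below the same-plate mean of wells given acetylcholine alone at its 80%-effect dose, minus 3 SD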
mGluR4 antag = human mGluR4 response to M1 antagonist hits, M1 allosteric modulator project, cell-based, antagonist mode, secondary assay 1 | shares compounds with M1 antag | CHO-mGluR4 calcium flux, Fluo-4 fluorescence, glutamate EC80; hits give low values | fluorescence response (max-min) at 10 µM | 1,700 compounds, 0.9% hits;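 active means fluorescence response below the plate's average for near-maximal glutamate wells, less 3 SD of those wells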;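 further: raw unnormalized fluorescence span taken in the window right after glutamate addition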
Numbers stand for hits; n = inactive; u = inconclusive; x = not tested or not shown. Hits are enriched below; roughly 8.9% of the tested compounds scored in any of these assays.

SMILES	M1 ag	WNV protease inh	D1 allo mod	M1 antag	Htt clearance	M1 antag conf	mGluR4 antag
CCn1c(=O)cc(SCC(=O)N2CCN(C3CCCCC3)CC2)c2ccccc21	n	n	n	-5.07	n	256	n
CSc1nc2nc3c(c(=O)n2[nH]1)CCCC3	x	x	x	x	n	x	x
Cn1c(N2CCC(C(N)=O)CC2)nc2c1c(=O)n(Cc1ccc(Br)cc1)c(=O)n2C	n	n	n	n	n	x	x
CCOC(=O)c1ccc(-n2[nH]c(-c3ccccc3)cc2=O)cc1	n	n	n	-17	x	n	n
CCCn1c(C)nc2c(c1=O)c1nc3ccccc3nc1n2-c1ccc2c(c1)OCCO2	n	n	n	n	x	x	x
CCOc1ccc2nc(N3CCC(C(=O)N4CCN(c5ncccn5)CC4)CC3)sc2c1	n	n	n	n	x	x	x
CCOC(=O)Cc1nc2ccccc2[nH]1	n	n	n	-4.1	x	n	n
CN(C1CCCCC1)S(=O)(=O)c1ccc(-n2cnnn2)cc1	n	n	n	-2.09	n	n	n
O=C(OCCN1CCCCC1)c1ccccc1Cl	n	n	n	-2.6	n	n	n
O=C(CSCc1c(Cl)cccc1Cl)NCc1ccco1	x	x	x	x	n	x	x
Cc1nn(CC(=O)Nc2cccnc2N2CCOCC2)c(=O)c2ccccc12	n	n	n	n	x	x	x
COc1ccccc1S(=O)Cc1ccc(C(=O)NCc2ccccc2Cl)o1 (stereo not given)	n	n	n	n	n	x	x
Cc1ccc2nc3c(cc(C#N)c(=N)n3CCCN3CCOCC3)c(=O)n2c1	x	x	x	x	n	x	x
COc1nc(OCCNC(=O)Nc2ccccc2)nc(N(C)C)n1	n	n	n	n	n	x	x
COc1ccc(NCc2nnc(SCC(=O)Nc3cc(C)cc(C)c3)o2)cc1	n	n	n	n	n	x	x
CSC1=N/C(=C\c2ccc(C)o2)C(=O)S1	n	n	n	n	x	x	x
CCCCN(C(=O)c1ccc(Cl)cc1)C1CC2CCC(C1)N2C (stereo not given)	n	n	n	-2.1	x	369	n
O=C(O)c1cn(-c2ccccc2)nc1-c1cccnc1	n	n	n	n	n	x	x
O=C(CCCN1CCOCC1)c1ccc2c(c1)OCCO2	n	n	n	n	n	x	x
COc1ccc(-c2ccc(SCC(=O)NCc3ccco3)nn2)cc1	n	n	n	-13	n	n	n
O=c1c2sc3nc(N4CCOCC4)c4c(c3c2ncn1Cc1ccco1)CCCC4	n	n	x	n	x	x	x
O=C(NC1CCCC1)c1ccc(CSCc2ccccc2F)o1	x	x	x	x	n	x	x
Cc1noc(C)c1S(=O)(=O)N(CC(=O)N1CCCC1)c1ccc(C(C)C)cc1	n	n	n	n	x	x	x
CCOC(=O)CSc1nnc(CNC(=O)c2cccs2)n1CCc1ccccc1	n	n	n	n	n	x	x
O=C(c1ccc(=O)oc1)N1CCN(C(c2ccccc2)c2ccccc2)CC1	n	n	x	-2.68	n	319	n
SMILES	M1 ag	WNV protease inh	D1 allo mod	M1 antag	Htt clearance	M1 antag conf	mGluR4 antag
O=C(NC1CCN(Cc2ccccc2)CC1)C1COc2ccccc2O1 (stereo not given)	n	n	-3.9	-4.5	n	377	n
O=C(CCN1CCOCC1)c1ccc2c(c1)OCCO2	x	x	x	x	n	x	x
CCS(=O)(=O)c1nc2ccccc2n1CC(=O)N1CCOCC1	n	n	n	-2.7	u	n	n
COC(=O)/C=c1/sc2nc3ccccc3n2c1=O	n	n	n	-2.5	x	n	n
Cc1ccc(OCCn2cc(Br)c(=O)[nH]c2=O)cc1	x	x	x	x	n	x	x
COCCN(C(=O)CCC(=O)Nc1cccnc1)C(C(=O)NC1CCCCC1)c1ccccc1 (stereo not given)	n	n	n	n	n	x	x
CCCOc1ccc(-c2nnc(-c3ccncc3)o2)cc1	n	n	n	-2	x	n	n
CCc1ccc(NC(=O)CNS(=O)(=O)c2c(C)noc2C)cc1	n	n	n	n	n	x	x
Cc1[nH]n(C(C)(C)C)c(=O)c1Sc1ccc(Cl)cc1	n	n	n	n	n	x	x
CCCCn1c(SCC(=O)Nc2nnc(CC)s2)nc2ccccc2c1=O	n	n	n	-7.8	x	n	n
O=C(NCc1ccco1)c1cc2cc3ccc(Cl)cc3nc2o1	n	n	n	-2.52	n	n	n
O=C(CCCN1CCC(c2ccccc2)C1)c1ccc2c(c1)OCCO2 (stereo not given)	n	n	n	-8.75	n	251	n
NC(=O)c1cnccn1	x	n	x	x	x	x	x
Cc1ccc(-c2nnn(CC(=O)O)n2)cc1	n	n	n	n	n	x	x
O=S(=O)(c1ccc2oc(-c3ccncc3)nc2c1)c1ccc2oc(-c3ccncc3)nc2c1	n	n	n	n	x	x	x
CCCn1c(=NC(=O)c2ccc3c(c2)OCO3)c(C#N)cc2c(=O)n3cccc(C)c3nc21	n	n	n	n	x	x	x
OC(COCc1ccco1)CN1CCN(C(c2ccccc2)c2ccccc2)CC1 (stereo not given)	n	n	n	-17	x	123	n
Oc1ccccc1-c1nc(NCCN2CCOCC2)c2ccccc2n1	n	n	x	-2.8	x	n	n
CCOC(=O)C1=C(C)OC(N)=C(C#N)C1c1cc2c(cc1Br)OCO2 (stereo not given)	n	n	n	-1.9	x	417	n
COc1ccc(C2CCCN2C(=O)Nc2cccc(C(C)=O)c2)cc1OC (stereo not given)	n	n	n	-2.5	x	n	n
CCOc1ccc(-c2nc(C#N)c(NCC3CCCO3)o2)cc1 (stereo not given)	x	x	x	x	n	x	x
Cn1c(C(=O)NCCCN2CCCCCC2)cc2c(=O)n(C)c3ccccc3c21	n	n	n	-3.2	n	511	n
CCN1CCCC1CNCc1ccc(Cl)cc1Cl (stereo not given)	n	n	n	-3.1	x	529	n
CC(=O)Nc1ccc2ccc3cccc4ccc1c2c34	x	x	x	x	n	x	x
C1CCC(CNc2c3c(nc4nnnn24)CCCC3)CC1	n	n	x	-2.94	x	n	n
SMILES	M1 ag	WNV protease inh	D1 allo mod	M1 antag	Htt clearance	M1 antag conf	mGluR4 antag
CC(=O)c1cc2c(cc1NS(=O)(=O)c1ccc(C)cc1)OCO2	x	x	x	x	n	x	x
Cc1nn(C)c(C)c1CN(C)C(=O)c1cc2n(n1)C(C(F)(F)F)CC(c1cccs1)N2 (stereo not given)	n	n	n	-3.5	x	n	n
CC(=O)c1ccccc1OCCCN1CCCCC1	n	n	-4.4	-2.3	x	356	n
COc1ccc(N2CCN(S(=O)(=O)c3ccc(Br)s3)CC2)cc1	n	n	n	-18	n	n	n
CCC(C)Nc1nc2c(c(=O)n(C)c(=O)n2C)n1Cc1ccc(Cl)cc1 (stereo not given)	n	n	n	n	x	x	x
COc1cccc(OCC(O)CN2CCC(Cc3ccccc3)CC2)c1 (stereo not given)	n	n	n	-2.2	x	347	n

High-throughput results as filed in PubChem BioAssay.
